The text below walks through data of the supplement of paper PMC6555819.

Assay in all cases: PBM binding z-score (relative to random genomic background probes); higher = stronger binding; sequences stand for … in GC…GCGATTGACAGCGTAGAATGAAGG
The subject of assay [1] is PPARg:RXRa DBDmut IVT, anti-RXR (DBD mutation: RXRa K156A/R161A, NR concentration 270 nM, RXRa partner concentration 90 nM). In short, it runs like this: (§1)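 Antibodies against each partner of ligand-free nuclear receptor dimers (one per run) detected binding on custom Agilent 4×180K protein-binding microarrays after 1 h incubation. The double-stranded probes had 34-nt variable regions carrying direct-repeat seeds, single-nucleotide variants, half-site ablations and random human genomic background sequences. Binding z-scores, from regression-normalized fluorescence, use the random background probes as reference.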

Assay [2] relates to PPARg:RXRa IVT, anti-PPARg (NR concentration 270 nM, RXRa partner concentration 90 nM). The method, boiled down:
as §1

Assay [3] concerns PPARg DBDmut:RXRa IVT, anti-PPARg (DBD mutation: PPARg1 K132A/R137A, NR concentration 270 nM, RXRa partner concentration 90 nM). In short, it runs like this:
as §1

For assay [4], the system named is PPARg DBDmut IVT, anti-PPARg (DBD mutation: PPARg1 K132A/R137A, NR concentration 270 nM). In short, it runs like this: as §1
Assay [5] relates to PPARg homodimer (NR concentration 180 nM). The method, boiled down: as §1
Assay [6] relates to PXR:RXRa (NR concentration 270 nM, RXRa partner concentration 90 nM). The method, boiled down: as §1
Assay [7] concerns PXR homodimer (NR concentration 270 nM). In short, it runs like this: as §1
For assay [8], the system named is RARa:RXR (NR concentration 270 nM, RXRa partner concentration 90 nM). The method, boiled down: as §1
Assay [9] concerns RARa homodimer (NR concentration 270 nM). The method, boiled down:
as §1

Assay [10] deals with RARb:RXRa (NR concentration 270 nM, RXRa partner concentration 90 nM). The method, boiled down: as §1
For assay [11], the system named is RARb homodimer (NR concentration 270 nM). In short, it runs like this: as §1
Assay [12] has as its system RARg:RXRa (NR concentration 270 nM, RXRa partner concentration 90 nM). In short, it runs like this:
as §1

In assay [13] the test system is RARg homodimer (NR concentration 270 nM). The method, boiled down:
as §1

Assay [14] relates to RXRa DBDmut IVT, anti-RXR (DBD mutation: RXRa K156A/R161A, NR concentration 90 nM). The method, boiled down: as §1
Assay [15] has as its system RXRa homodimer (NR concentration 180 nM). The method, boiled down: as §1
Assay [16] deals with THRa:RXRa (NR concentration 90 nM, RXRa partner concentration 90 nM). In short, it runs like this:
as §1

In assay [17] the test system is THRa homodimer (NR concentration 90 nM). In short, it runs like this: as §1
Assay [18] relates to VDR homodimer (NR concentration 270 nM). The method, boiled down:
as §1

On to AGAATGAGGTTATACGTACATCAGGGAAGAAAGT, for which the PBM binding z-score in assay [1] came to 2.47; in assay [2], 2.41; in [3], 1.28; in [4], 1.19; in assay [5], 0.736; in assay [6] it was 1.28. Besides, the PBM binding z-score in assay [7] came to 0.643; in [8], 1.82; in assay [9], 0.483; in assay [10], 1.5; in [11] it was 0.803; in [12] it was 1.95. Moreover, the PBM binding z-score in assay [13] is 1.32; in [14] it was 1.73; in assay [15], 2.32; in assay [16], 2.13; in assay [17], 0.372; in [18] it was 1.22.

On to CCTACTGGGCCAAAAAGATCATTGATGCCGATAA, for which the PBM binding z-score is 3.14 in assay [1]; 2.44 in assay [2]; -0.679 in [3]; -0.158 in assay [4]; 0.38 in assay [5]; -0.395 in assay [6]. Besides, the PBM binding z-score was -0.298 in assay [7]; -0.562 in assay [8]; 0.184 in assay [9]; -0.239 in [10]; -0.443 in assay [11]; -0.189 in assay [12]. Besides, the PBM binding z-score in [13] is 0.104; in [14], -0.443; in [15] it was -0.145; in assay [16], -0.348; in [17] it was -0.71; in [18], -0.266.

As for ACAGACAGGTGATGAAGGTAGCTCAGGCTATCAT, the PBM binding z-score is 0.00476 in assay [1]; -0.161 in assay [2]; -0.42 in assay [3]; -0.376 in [4]; -1.11 in assay [5]; -0.38 in assay [6]. The PBM binding z-score was 0.0281 in assay [7]; -0.246 in assay [8]; 0.11 in assay [9]; 0.0595 in assay [10]; -0.243 in assay [11]; -0.0777 in assay [12]. Also, the PBM binding z-score in assay [13] was 0.295; in assay [14], -0.263; in assay [15], 0.147; in assay [16], 0.294; in [17], -0.392; in assay [18], -0.696.

CCTACTGGGCCACCAAAGGTCATTGATTCAGTGA: the PBM binding z-score in assay [1] turned out to be 5.36; in assay [2], 5.74; in assay [3] it was 1.31; in assay [4], 0.0425; in assay [5] it was 4.38; in [6] it was 5.69. The PBM binding z-score in assay [7] worked out at 2.75; in assay [8], 6.23; in assay [9], 2.56; in assay [10], 4; in [11], 4.49; in assay [12] it was 4.61. The PBM binding z-score in [13] worked out at 4.52; in assay [14], 0.43; in assay [15] it was 5.36; in assay [16], 3.67; in assay [17] it was 0.763; in [18], 2.66.

As to ATCTCTAGGTAAGACTCAATTCAGTGAAGAACGC, the PBM binding z-score in assay [1] is 1.93; in [2], 0.919; in assay [3], 0.318; in assay [4] it was 1.1; in assay [5], 0.738; in assay [6], -0.0296. Besides, the PBM binding z-score in assay [7] is 0.798; in [8] it was 0.462; in [9], 1.25; in assay [10], 0.115; in assay [11], 0.0312; in assay [12], 0.0724. Besides, the PBM binding z-score in [13] is 0.455; in assay [14] it was 0.244; in assay [15], 0.0675; in assay [16] it was 0.381; in [17], 0.522; in assay [18], 0.603.

ACTATTAGTTGAGCCGAGGGCAACCGATAGGTTG: the PBM binding z-score in assay [1] is -0.387; in [2], 0.273; in assay [3], 0.194; in assay [4], -0.123; in assay [5], -0.122; in assay [6], 1.43. Moreover, the PBM binding z-score came out at 0.308 in assay [7]; 0.433 in assay [8]; 0.387 in [9]; 1.21 in [10]; 1.35 in assay [11]; 0.604 in [12]. Also, the PBM binding z-score in assay [13] came out at 0.752; in assay [14], 0.39; in assay [15] it was 0.52; in assay [16] it was 2.57; in assay [17] it was 0.523; in [18] it was 0.692.

With ATATGTAGGTTAAGGGTCATTCAGGTTGGTTCGC, the PBM binding z-score was 7.43 in [1]; 7.64 in assay [2]; 1.5 in assay [3]; 1.61 in assay [4]; 4 in [5]; 5.48 in assay [6]. Besides, the PBM binding z-score in assay [7] stood at 2.98; in assay [8] it was 5.87; in assay [9] it was 2.71; in [10] it was 3.79; in assay [11], 4.16; in [12], 4.91. The PBM binding z-score came to 3.76 in [13]; 2.37 in [14]; 6.65 in assay [15]; 3.68 in assay [16]; 2.05 in assay [17]; 4.42 in assay [18].
